# Source: PubChem BioAssay
# A selection: hits, their analogues and other compounds. The true share with any hit is near 20%.
# Cycloheximide cs: affects cycloheximide protein synthesis inhibition readout, counter-screen | max response, % | 12% of 300,000 active | AID 2314 | cell reporter, cycloheximide protein synthesis inhibition counterscreen; in the data active = max response mostly above about 13%, no sharp cut-off; inactive = mostly below about 14%; note: read at 38.3 µM for the half of the compounds with a filed dose; 0% is about no effect
# Pf growth 96h: P. falciparum growth inhibition at 96 hours. P. falciparum luciferase reporter growth, 96 h. Potency, µM (doses to about 28.7 µM), for inactives: at the highest dose activity change, negative = inhibition, usual class: inhibitors. 6.9% of 320,000 active; note: potency is the fitted concentration of half-maximal effect; % is set by controls: 0 for no effect and ±100 for the full control effect
#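 96 h incubation, 37 C, 5% CO2, of luciferase-reporter P. falciparum-infected RBCs (2% hematocrit, 0.05% parasitemia final) with test compounds; endpoint luminescence.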
# Pf growth 48h: P. falciparum growth inhibition at 48 hours (one generation); Potency, µM (titrated, usually from 28.7 µM), without a hit: top-dose activity change, negative = inhibition, actives largely listed as inhibitors; 5.9% of 310,000 active; P. falciparum luciferase growth in erythrocytes, 48 h; note: potency is the fitted concentration of half-maximal effect; % is set by controls: 0 for no effect and ±100 for the full control effect
#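 Luminescence readout; reporter = integrated firefly luciferase in P. falciparum. RBC culture at 2% hematocrit, 0.1% parasitemia final, 37 C/5% CO2; decreased signal taken as growth inhibition.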
# Shiga inhibitor: blocks Shiga toxin action in Vero cells; Vero cells, Shiga toxin protein synthesis inhibition reporter; inhibition, % at 38.7 µM; 9.2% of 290,000 active; AID 2315; in the data active = inhibition mostly above about 28%, no sharp cut-off; inactive = mostly below about 43%; note: 0% is about no effect
# HCMV inh: blocks human cytomegalovirus replication; HFF cells, HCMV-luciferase reporter, 72 h; active compounds read low; activity change, negative = inhibition, % at 57.5 µM; 4.5% of 410,000 active; in the data active = activity change below about -60%; inconclusive = no clear call, values can overlap the other calls; inactive = above about -39%; note: % is set by controls: 0 for no effect and ±100 for the full control effect
#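 Two-dose cell screen: HFF monolayers treated with compounds and infected with luciferase-expressing HCMV at 1 PFU/cell, 72 h at 37C, then lysed for luciferase measurement.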
# * = called active by the depositor; i = inactive; ? = inconclusive; nt = not tested or not shown; + = active, no number. Unless noted, calls come from the whole dose curve; as a rule, active = well fitted inhibition curve with a large enough effect; inconclusive = small, poorly fitted or top-dose-only effect, or another doubt; inactive = no such curve, though single readings can be large or run the other way.
SMILES,Cycloheximide cs,Pf growth 96h,Pf growth 48h,Shiga inhibitor,HCMV inh
CCOC(=O)CNC(=O)/C=C/c1ccc2c(c1)OCO2,18*,?,10%,29,-22
COc1ccc(CN(C)c2ccc(S(=O)(=O)N3CCN(C)CC3)cc2[N+](=O)[O-])cc1OC,nt,15µM*,12µM*,nt,-86*
CCOC(=O)C1=C(C)N(CC)C(=S)NC1c1ccccc1OC(F)F (configuration not stated),1,?,?,-9,66
CCCCNC(=O)c1cc(Sc2ccc(OCC)cc2)nc2ccccc12,nt,nt,nt,nt,-35
Cc1ccc(S(=O)(=O)N(C)c2ccc(OC(=O)CN3C(=O)NC4(CCCC4)C3=O)cc2)cc1C,nt,11%,-9%,nt,-25
CC(=O)N1CCN(c2ccc([N+](=O)[O-])cc2)CC1,-4,179%,?,-13,-23
NC(=O)NC(=O)COC(=O)c1sc2ccccc2c1Cl,4,6%,51%,-6,-24
C/C(=N\Nc1nc(C)cc(-c2ccccc2)n1)c1ccc(C)o1,8,1µM*,13µM*,7,-63*
O=C(COC(=O)C1=COCCO1)Nc1ccc2c(c1)OCO2,39*,2%,8%,154,44
COCOCCn1cc(CN2CCS(=O)(=O)N(Cc3ccc(-c4cccc(CO)c4)cc3)C(C(C)C)C2=O)nn1 (configuration not stated),nt,nt,nt,nt,-1
COC(=O)c1ccc(COC(=O)CNS(=O)(=O)c2ccc(C)cc2)cc1,33*,0%,99%,81*,37
CCCCc1nn2c(=O)cc(COC(=O)c3ccccc3NC(=O)C3CCCCC3)nc2s1,nt,nt,nt,nt,18
CCCCCn1c(=O)[nH]c2cc(C(=O)NCCCN3CCCCC3)ccc2c1=O,-1,nt,9.3µM*,-11,30
CCC(C(=O)Nc1cc(OC)ccc1OC)n1nc(-c2ccccc2)c2c(c1=O)CCCC2 (configuration not stated),nt,nt,nt,nt,-31
CCN(CC)C(=O)C1CCN(c2cc(C)nc3c(-c4ccc(OC)c(OC)c4)c(C)nn23)CC1,nt,nt,nt,nt,16
CC(C)(C)c1ccc(-c2conc2N)cc1,48*,nt,252%,111*,39
CCOC(=O)c1cccc(NC(=O)CCc2nc(-c3ccc(C)cc3)no2)c1,-1,1µM*,12µM*,-12,-28
Cc1nc(NC(=O)c2ccccc2)nc2cc3c(cc12)OCO3,46*,317%,158%,92*,23
COc1ccc(S(=O)(=O)Nc2nnc(Cc3ccc(OC)c(OC)c3)s2)cc1,9.2*,45%,56%,21,6
COc1cccc(CNC(=O)C2CCN(c3nnc(-n4c(C)ccc4C)s3)CC2)c1OC,nt,nt,nt,nt,29
Cc1ccc(NC(=O)CSc2nnc(Cc3csc(C)n3)o2)cc1,nt,?,-7%,nt,0
C=C(c1ccccc1)c1ccc(N(C)C)cc1,2,197%,55%,41,38
Cc1nn(Cc2ccc(C(=O)Nc3ccc(C(=O)OC(C)C)cc3)o2)c(C)c1Cl,8,20%,15µM*,-2,-1
CC(=O)Nc1sc2c(c1-c1nc3ccccc3s1)CN(C(C)C)CC2,nt,nt,nt,nt,-97*
CC1=C(C(=O)OC2CCCCC2)C(c2ccccc2)NC(=O)N1 (configuration not stated),4,9.3µM*,8%,-5,-30
SMILES,Cycloheximide cs,Pf growth 96h,Pf growth 48h,Shiga inhibitor,HCMV inh
COc1ccccc1CCN1CCCC(CN(C)Cc2ccc(OCCO)cc2)C1 (configuration not stated),2,0%,?,-4,30
Cc1cccc(CN2CCc3c(OCC(=O)NCc4ccco4)cccc3C2=O)c1,13*,9.3µM*,12µM*,18,-21
COc1ccc(-c2nc3cc([N+](=O)[O-])ccc3o2)cc1,40*,21%,i,99*,104
O=C(NNC(=S)Nc1ccccc1Cl)c1ccccc1,43*,-31%,262%,78*,142
CC(=O)Nc1ccc(C(=O)N/C(=C/c2ccccc2)C(=O)NCc2ccco2)cc1,-5,1%,22%,6,21
Cc1cc(C)nc(NC(=O)C(c2ccccc2)c2ccccc2)n1,-5,60%,3%,-13,57
CC(=O)NCCc1nc2ccccc2[nH]1,0,2%,14%,-3,-1
O=C(COc1ccccc1)NCC(=O)Nc1ccc(S(=O)(=O)NCc2ccco2)cc1,2,nt,-16%,-19,-103*
Cc1noc(Cn2c(=O)c3ccccc3n(CC(=O)Nc3ccc(Cl)cc3)c2=O)n1,nt,nt,nt,nt,-11
O=C(/C=C/c1ccc([N+](=O)[O-])cc1)c1cccs1,3,20%,14%,-8,-76*
C[C@@H]1CN([C@H](C)CO)C(=O)CCCn2nncc2CO[C@@H]1CN(C)C(=O)CCC(F)(F)F,nt,nt,nt,nt,26
COCCNC(=O)CSc1nc2cc3c(cc2c(=O)n1CCCCCC(=O)NCc1ccc(OC)cc1)OCO3,nt,nt,nt,nt,-3
Cc1c(C(=O)NCc2ccccc2C(F)(F)F)sc(=O)n1Cc1ccccc1C#N,nt,nt,nt,nt,-62*
COCC1CCN(C(=O)c2cc(COc3cccc4cnccc34)on2)CC1,-3,0%,7%,-5,+
CCCCCn1c(=N)n(CC(O)COc2ccccc2OC)c2ccccc21 (configuration not stated),-7,?,4.7µM*,-3,-37
CCOc1ccccc1NC(=O)C(OC(=O)c1cnc(C)cn1)c1ccccc1 (configuration not stated),nt,nt,nt,nt,-21
O=C(NCCCN1CCCCC1)c1cc(Sc2ccc(Cl)cc2)nc2ccccc12,nt,nt,nt,nt,-71*
O=C(O)c1n[nH]c2c1CCCC2,-1,9%,-2%,0,26
O=C(c1cccs1)N1CCN(C/C=C/c2ccccc2)CC1,18,?,15%,9,-4
O=C(COc1ccccc1F)Nc1ccc(S(=O)(=O)NCc2ccco2)cc1,40*,?,-9%,40,-20
COc1ccc(F)cc1CSc1nnnn1-c1ccc(O)cc1,-6,-11%,10%,-9,-62*
O=[N+]([O-])c1cc2no[n+]([O-])c2cc1N1CCCCC1,nt,nt,nt,nt,-63*
CCOC(=O)c1ccc(N2C(=O)CC(SCC(N)C(=O)OCC)C2=O)cc1 (configuration not stated),11,90%,10µM*,20,13
CC1(C)CC(C)(c2ccc(O)cc2O)N(c2ccc3ccccc3c2)C(=S)N1 (configuration not stated),-1,?,?,1,-15
Cc1ccc(CCNC(=O)C(CC(C)C)NS(=O)(=O)c2ccc3c(c2)oc(=O)n3C)cc1 (configuration not stated),nt,nt,nt,nt,-7
O=C(C1CCC(Cn2c(=O)c3sccc3n(Cc3ccccc3F)c2=O)CC1)N1CCOCC1 (configuration not stated),nt,nt,nt,nt,-37
Cc1cc(=O)oc2cc(OCC(=O)Nc3ccccc3C(N)=O)c(Cl)cc12,6,8%,30%,-2,?
O=C(Nc1nc2c(s1)CCCC2)c1cccnc1,52*,9%,70%,70*,142
